Reference: article PMC7819943, “Rice protein-binding microarrays: a tool to detect cis-acting elements near promoter regions in rice”
Over roughly 68,000 sequences, “fluorescence intensity (a.u.)” has its median near 9,100; the highest 2% begin near 16,000. The sample holds the highest values, similar sequences and a random draw of the others, so the mix is not that of the screen.

Target: OsWRKY34 (Oryza sativa, UniProt Q0JBA9 1-250)
Assay: protein-binding microarray (RPBM); PBS, 2% BSA, 51.3 ng/ul salmon testes DNA, 50 uM zinc acetate, 200 nM TF, 25 C, 1 h; high values mean tight binding
Settings: protein: recombinant; tags: N-terminal polyhistidine and DsRed monomer fusion (pET32a); label: CyDye5-dUTP incorporated in the synthesized complementary strand; 3' TTTTT single-stranded linker to array surface; dsDNA, one strand shown
Procedure, shortened: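 Binding signal is defined as the fluorescence intensity of each feature in arbitrary units, read on an Axon 4000B scanner. Transcription factors with N-terminal polyhistidine and DsRed fusions came from E. coli BL21-CodonPlus and were purified on Ni–NTA. They were incubated at 200 nM for 1 h at 25 °C on a custom Agilent array that had been made double-stranded with Cy5-dUTP, with 50 µM zinc acetate present, and the array was washed.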

OsWRKY34, sequence (Q0JBA9 entry or part of it): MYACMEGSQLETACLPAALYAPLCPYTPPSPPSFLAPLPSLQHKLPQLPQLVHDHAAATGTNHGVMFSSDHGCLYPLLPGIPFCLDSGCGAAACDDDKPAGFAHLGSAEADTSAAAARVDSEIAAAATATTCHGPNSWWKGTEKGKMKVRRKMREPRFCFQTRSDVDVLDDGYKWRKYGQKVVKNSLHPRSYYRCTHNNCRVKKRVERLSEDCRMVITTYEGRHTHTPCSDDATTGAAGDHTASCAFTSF

Sequence | binding signal
GTTTCCATAGCATTACACTTTTGTAACTATTATTGTTTTGCGGAGTCACCTAGTGCAG | 9760 fluorescence intensity (a.u.)
ATTTCCCGTCCTTGTCCTAAATGAGTACTAATTTTGATTTCGGAGTCACCTAGTGCAG | 10400 fluorescence intensity (a.u.)
GTATGTGGGTGGTGGTATTTTTTTTATCCTGGTTACGACCCGGAGTCACCTAGTGCAG | 19700 fluorescence intensity (a.u.)
GAGCTTGGGGTTGTGTATGGTGGTGGTGGTGTGGTAGCTACGGAGTCACCTAGTGCAG | 33200 fluorescence intensity (a.u.)
CCGTCGTGCTGCGCCCTTCAATTTGTTGGTCTCGCTCGCCCGGAGTCACCTAGTGCAG | 8490 fluorescence intensity (a.u.)
TGTGGATGGCGTGGATAAGTTGACAGTTGAAAATACAAAACGGAGTCACCTAGTGCAG | 9130 fluorescence intensity (a.u.)
TGCTTGCTTGCTTGGTTTGATTGGTGGAGGTGGGAGGAGTCGGAGTCACCTAGTGCAG | 8520 fluorescence intensity (a.u.)
TTTCAAAATATTTGACACCGTTGACTTTTTAACACATGTTCGGAGTCACCTAGTGCAG | 17900 fluorescence intensity (a.u.)
CACTCTCTCTCGCTGTCTTTCTCTCCTTCCATTTCATTTCCGGAGTCACCTAGTGCAG | 8250 fluorescence intensity (a.u.)
GCTTGTTTCTTTGCTGAATTATTATTTTGCTCATTCCACTCGGAGTCACCTAGTGCAG | 10300 fluorescence intensity (a.u.)
TGATGTCTTATCTCGGGTCTCATCTTTTCGCTTATGCTTACGGAGTCACCTAGTGCAG | 8990 fluorescence intensity (a.u.)
TGTGGATGATGGTATTTTTTTTCCTTTTTCCTAGTTACGACGGAGTCACCTAGTGCAG | 9100 fluorescence intensity (a.u.)
GTATTGAGGGCTTAATCGTGGTCGTGGGATATTATTTCATCGGAGTCACCTAGTGCAG | 8390 fluorescence intensity (a.u.)
GCTACACCGCACCCACCACAGCCAGACTTGAACTTGTTGACGGAGTCACCTAGTGCAG | 8950 fluorescence intensity (a.u.)
CGATGACAAGTTGACGCACCTTGGGTGTACTTTTTCCTTCCGGAGTCACCTAGTGCAG | 8280 fluorescence intensity (a.u.)
CGGCGCGTACGCAGTCCACTACCACCACTTCCGCCGGCGCCGGAGTCACCTAGTGCAG | 8450 fluorescence intensity (a.u.)
CGTCTTAGTTACCCTTCTACTCCTATCGCTCGATCGCCTCCGGAGTCACCTAGTGCAG | 8380 fluorescence intensity (a.u.)
TTGGATTGGGCTGCGGACCTGCGGTGGAGGGATTCAGGGTCGGAGTCACCTAGTGCAG | 8240 fluorescence intensity (a.u.)
GGGGATCGGAGGGTGGGGATACGCATGGTGGATGGTAGTGCGGAGTCACCTAGTGCAG | 12600 fluorescence intensity (a.u.)
TAGGTGAGGGCGGTGCGCTTGTCGACGGGGTTGAAGGGGACGGAGTCACCTAGTGCAG | 10700 fluorescence intensity (a.u.)
TGTTTTTTTTCTTTCCGTATCTTTTTCTTTTTTTGGTTTTCGGAGTCACCTAGTGCAG | 19700 fluorescence intensity (a.u.)
GTTTTGACTTTGGTCAAAGTCAAACTAATTCAAGTTAGACCGGAGTCACCTAGTGCAG | 17600 fluorescence intensity (a.u.)

Sequence | binding signal
ACACCATGTTTCCACATTGCATTTCCTTCTGTTTTTTCTTCGGAGTCACCTAGTGCAG | 17600 fluorescence intensity (a.u.)
AATGATTACAACCTACCTCTTCTCAGCGGGGTGTCCATTACGGAGTCACCTAGTGCAG | 8260 fluorescence intensity (a.u.)
CCTCAACCGTGACTCAGTTATTCAGTTCGACACCCAGCCGCGGAGTCACCTAGTGCAG | 8070 fluorescence intensity (a.u.)
GGGTTTGGGGATCGATTGATTTATAGGCTTTTTTGTTTTTCGGAGTCACCTAGTGCAG | 8810 fluorescence intensity (a.u.)
TTGGTGAGGGTTTGGGTTTGGTGGTGGAGTGGAGTGGAGTCGGAGTCACCTAGTGCAG | 10700 fluorescence intensity (a.u.)
GTGCTGTGATTGGCCGCGCGGGATTTCCTGGGCGGGCGGGCGGAGTCACCTAGTGCAG | 15500 fluorescence intensity (a.u.)
GAGCTTATAGGGTGGGTTGTGTCCATGGAGTAACTATTATCGGAGTCACCTAGTGCAG | 18600 fluorescence intensity (a.u.)
TGCCTAACAATTCTTTTTATTCGCGACGTCAATATACTACCGGAGTCACCTAGTGCAG | 9730 fluorescence intensity (a.u.)
AGAGGGATGGGTGTTTGATTGGAGTGGGTTGGGAGCCATGCGGAGTCACCTAGTGCAG | 9390 fluorescence intensity (a.u.)
AATCTAACGGGTGGGTCTCATGTATTGATGAGGAAGAAGACGGAGTCACCTAGTGCAG | 20800 fluorescence intensity (a.u.)
GCCTACTTAAATTACATTTCCGCACCCACACCACACACACCGGAGTCACCTAGTGCAG | 11400 fluorescence intensity (a.u.)
TTTTTCACGGGGATGGGTCGGGGATTGTTGACTGATAAAGCGGAGTCACCTAGTGCAG | 21700 fluorescence intensity (a.u.)
AGGTTCCGGGAGGGCGGGGTGGAGCACGAGGCGGCGGTGCCGGAGTCACCTAGTGCAG | 10600 fluorescence intensity (a.u.)
AGGATTCAATTTGGACTTTGGTGGAGGGGAGGGGCTGCTGCGGAGTCACCTAGTGCAG | 22100 fluorescence intensity (a.u.)
CTGTCTTCACCGTGCCGCTCCTTTCCTTCCATTTCATCTCCGGAGTCACCTAGTGCAG | 8440 fluorescence intensity (a.u.)
TCCACATCATCCGACCAACTCTACCAGCCATTCCACCCGCCGGAGTCACCTAGTGCAG | 9160 fluorescence intensity (a.u.)
GGTGTGTTTGGCAAATGAGTTATGAGAGGTGTGATTGTTACGGAGTCACCTAGTGCAG | 8860 fluorescence intensity (a.u.)
ACCTGTATTTGTCATTATTTAGTGGACTCTGCTTAGTTCTCGGAGTCACCTAGTGCAG | 19300 fluorescence intensity (a.u.)
TTGTGTGTGCGTTTGTGATTGCGTCGGTCGGTTTCAGTTCCGGAGTCACCTAGTGCAG | 17500 fluorescence intensity (a.u.)
AAATTTAGGTGGAGGGGTGTGGGCGGTTTCGTGCAAAAATCGGAGTCACCTAGTGCAG | 19100 fluorescence intensity (a.u.)
TGGTTTTATGTGTGAGTTGGGGTAGTGGCGTTGGTAGGTTCGGAGTCACCTAGTGCAG | 11700 fluorescence intensity (a.u.)
CTCCATTCTTGTTTGTTCCTTCTTTGCTTTCAGCTGCTTTCGGAGTCACCTAGTGCAG | 15000 fluorescence intensity (a.u.)

Sequence | binding signal
TGTTTCTATCTCGTATCTTCTCTTCCAAGCATGTATTTCCCGGAGTCACCTAGTGCAG | 8650 fluorescence intensity (a.u.)
GAGCTTCCTATCGCGCCGCCGCGTGCGTACGTGTTTGATCCGGAGTCACCTAGTGCAG | 11000 fluorescence intensity (a.u.)
CCTAGCCCTAATTGATCCTTGCCTCGATGTTTTCCCTCCGCGGAGTCACCTAGTGCAG | 10100 fluorescence intensity (a.u.)
TGTGAGTAGTTTGTGGTTGGGAGTGTAACGGGTGGGGTGGCGGAGTCACCTAGTGCAG | 16900 fluorescence intensity (a.u.)
TCAGTAGCATTTCCGGGTCCCATCTATATGGACTAATTTTCGGAGTCACCTAGTGCAG | 9100 fluorescence intensity (a.u.)
CTGCGGGAGGACGGGTCCGGGGCGGGGTCCGGGTCGGTGCCGGAGTCACCTAGTGCAG | 9780 fluorescence intensity (a.u.)
ATTCTCTCTTCTGTGTTTCCTTTTTGAGATACTTCATTTTCGGAGTCACCTAGTGCAG | 9340 fluorescence intensity (a.u.)
TATTTGGTTTTGTAGGGGTTGGTTTGGGAAAATTGGAAAGCGGAGTCACCTAGTGCAG | 16400 fluorescence intensity (a.u.)
TTACCTTAGATTTGGTAGGGCTGGTTAGGGCTGGTTGGAGCGGAGTCACCTAGTGCAG | 8680 fluorescence intensity (a.u.)
CATTGTTTTCTAATATTCGGCCATGGCTTTTGACATTTTACGGAGTCACCTAGTGCAG | 8430 fluorescence intensity (a.u.)
GGCGAAGTACTTCTTGGTGTTGTTGCTGCCGCTGCCGGCGCGGAGTCACCTAGTGCAG | 8120 fluorescence intensity (a.u.)
GAGGAGGTGGTGGCGCGGCGTTCTTGGGGCTGGAGAGGGTCGGAGTCACCTAGTGCAG | 8790 fluorescence intensity (a.u.)
AGAGCTTAATTTGGTATGTGTGTGTATATATATATATATACGGAGTCACCTAGTGCAG | 8150 fluorescence intensity (a.u.)
ATGACGCCGTTGACTTTTTGTCCAACGACCATTCATTTTACGGAGTCACCTAGTGCAG | 31300 fluorescence intensity (a.u.)
TCGTGCGTGCGTGTTTAATTGTCAACCCATACACAACTTGCGGAGTCACCTAGTGCAG | 8510 fluorescence intensity (a.u.)
AGCCAACCACACACAATGAACCATACCACAGTTACCACAGCGGAGTCACCTAGTGCAG | 10100 fluorescence intensity (a.u.)
CTTTAGTTAAAGTCAAAGTGCTTCAAGTTTGACTAAGTTTCGGAGTCACCTAGTGCAG | 9150 fluorescence intensity (a.u.)
ATGGGTTGGGACTGTCCTGGTGCGCGATTACTAACGTGGACGGAGTCACCTAGTGCAG | 8790 fluorescence intensity (a.u.)
TGTGGATGAGTGTGTGTGTGTGGAGATCAGTGGGAGACCACGGAGTCACCTAGTGCAG | 8170 fluorescence intensity (a.u.)
TTCTTCTTTTCTTTTTTTTTTGTTTTCTTCTCATTCTTCTCGGAGTCACCTAGTGCAG | 10100 fluorescence intensity (a.u.)
TACCCACACACACACAAGAACACGCGCCACATTTGTCATTCGGAGTCACCTAGTGCAG | 10900 fluorescence intensity (a.u.)
ATGTATGACGCCGTTGACTTTTCGACCAACGTTTATTCGTCGGAGTCACCTAGTGCAG | 30200 fluorescence intensity (a.u.)

Sequence | binding signal
TTTCTTTCCTGTTTTAGGAGGGTTTTCCACGTTAAATCTTCGGAGTCACCTAGTGCAG | 8290 fluorescence intensity (a.u.)
AGCTATATTACTCACCTTCTCTCTTTAAGCCTGTCTAGTACGGAGTCACCTAGTGCAG | 10300 fluorescence intensity (a.u.)
GCTCTTTGGCCTGCTTCAGCCTTCAGCTTCTCCATGGTTTCGGAGTCACCTAGTGCAG | 10700 fluorescence intensity (a.u.)
CCTTTGACTTTTTGATAAACGTTTGACCTTTCGTCTTATTCGGAGTCACCTAGTGCAG | 22800 fluorescence intensity (a.u.)
TCATACATGTGATCACTCACTCACTCTCACACACACTCTCCGGAGTCACCTAGTGCAG | 10100 fluorescence intensity (a.u.)
GTTGGTTTTTACATTTGTTTGCTCGAGTCATATATGTCGTCGGAGTCACCTAGTGCAG | 9010 fluorescence intensity (a.u.)
TGTTTGACATCGTTGACTTTTTAACACATGTTTCACTGTTCGGAGTCACCTAGTGCAG | 36000 fluorescence intensity (a.u.)
ATGTTTTAATTTTGGGCTTCTTTTTGTTTTGGGCTTTTATCGGAGTCACCTAGTGCAG | 24300 fluorescence intensity (a.u.)
TTCATATTTTCACCGTTTGGGTAGAGTGGTGGTGGGGTGTCGGAGTCACCTAGTGCAG | 10400 fluorescence intensity (a.u.)
AAAGCCTGTGGCCACATCTTATCTTTTCCATCCTTTGCATCGGAGTCACCTAGTGCAG | 8040 fluorescence intensity (a.u.)
GGGAAGGGGAGGGGTGGGCGGAAGGGGACGCCGGTGGTGGCGGAGTCACCTAGTGCAG | 17900 fluorescence intensity (a.u.)
CTTTCTTTCTTTCTTTCTTCTTTTTTTTCTTTTTTTTTTGCGGAGTCACCTAGTGCAG | 8640 fluorescence intensity (a.u.)
TTGACACTGTTGACTTTTTAATATATGTTTGACTGTTCGTCGGAGTCACCTAGTGCAG | 20400 fluorescence intensity (a.u.)
TCAACACAGCAACGTTTCACTTTCATATCATCTGATTATTCGGAGTCACCTAGTGCAG | 8470 fluorescence intensity (a.u.)
CATCTGTTTCTGAATATTTGACGCCGTTGACTTTTTAAAACGGAGTCACCTAGTGCAG | 19600 fluorescence intensity (a.u.)
TTTCGACTAACGTTTGACCATTCGTTTTATTCAAAATTTTCGGAGTCACCTAGTGCAG | 8880 fluorescence intensity (a.u.)
GGGTTTGGGGTTGCGATTGGGATTGGTAGGGAGGCTGATGCGGAGTCACCTAGTGCAG | 8280 fluorescence intensity (a.u.)
GGTGACGGCTGGTGTGGGTGTAGGGTGGCCGCGCGGTACGCGGAGTCACCTAGTGCAG | 9460 fluorescence intensity (a.u.)
TATGAAGTTGATTTTGTGGATTTTTTCATCGTGATTTATTCGGAGTCACCTAGTGCAG | 8890 fluorescence intensity (a.u.)
AGTTCACTTTAGGTCCCTCTATTTGTCGTCCAGTCTGATTCGGAGTCACCTAGTGCAG | 8180 fluorescence intensity (a.u.)
